Compound activity: PubChem BioAssay, National Center for Advancing Translational Sciences (NCATS)
The list is not random: actives were taken first. Their share in the collection is about 21%.
Pf growth 96h = P. falciparum growth inhibition at 96 hour, primary screen for plastid delayed-death inhibitors. P. falciparum luciferase reporter growth, 96 h. Potency, µM (top dose mostly 28.7 µM), inactives show at the top dose activity change, negative = inhibition, hits mostly inhibitors. 320,000 compounds, 6.9% hits; further: potency means the concentration at half of the fitted maximal effect; on the % scale 0 is the no-effect control and ±100 the full control effect
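Parasite growth measured via integrated firefly luciferase reporter in P. falciparum. Infected erythrocytes at 2% hematocrit, 0.05% parasitemia final were treated 96 hours at 37 C under 5% CO2, and luminescence was read.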
Shiga inhibitor = blocks Shiga toxin action in Vero cells. Vero cells, Shiga toxin protein synthesis inhibition reporter. inhibition, % at 38.7 µM. 290,000 compounds, 9.2% hits. AID 2315; in the data active means inhibition mostly above about 28%, no sharp cut-off; inactive means mostly below about 43%; further: 0% is about no effect
CHX counter = counter-screen for Shiga toxin inhibitors: cycloheximide protein synthesis inhibition; max response, %; 300,000 compounds, 12% hits; cell reporter, cycloheximide protein synthesis inhibition counterscreen; in the data active means max response mostly above about 13%, no sharp cut-off; inactive means mostly below about 14%; further: read at 38.3 µM for the half of the compounds with a filed dose; 0% is about no effect
Pf growth 48h = P. falciparum growth inhibition at 48 hours (one generation). Potency, µM (top dose mostly 28.7 µM), inactives show at the top dose activity change, negative = inhibition, most hits filed as inhibitors. P. falciparum luciferase growth in erythrocytes, 48 h. 310,000 compounds, 5.9% hits; further: potency means the concentration at half of the fitted maximal effect; on the % scale 0 is the no-effect control and ±100 the full control effect
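In quantitative HTS format, infected erythrocytes bearing luciferase-reporter parasites were treated for a single generation at 37 C. Luminescence after adding detection reagent served as the growth measure.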
Starred values were filed as active, the others as inactive; [ ] = remark or other dose. Unless noted, the call rests on the fitted dose curve; in most records, active means well fitted inhibition curve with a large enough effect; inconclusive means small, poorly fitted or top-dose-only effect, or another doubt; inactive means no such curve, though single readings can be large or run the other way.

For COC(=O)CC(c1ccccc1F)N1Cc2ccccc2C1=O (stereo unspecified) the results were Pf growth 96h -16%, Shiga inhibitor -6, CHX counter -6 and Pf growth 48h -14%[0.00184 µM].
c1ccc(Nc2ccccc2)cc1 was read as Pf growth 96h 39% and Pf growth 48h 46%.
For COC(=O)C1=CN(c2ccc(F)cc2)C=C(C(=O)OC)C1c1ccc([N+](=O)[O-])cc1 the results were Pf growth 96h 9.3µM*, Shiga inhibitor -7, CHX counter -2 and Pf growth 48h 7.4µM*.
Cn1cc(S(=O)(=O)Oc2ccccc2)c(=O)n(C)c1=O was read as Pf growth 96h inconclusive, Shiga inhibitor -10, CHX counter -2 and Pf growth 48h inconclusive.
`O=C(C1CCN(S(=O)(=O)c2cc(Cl)ccc2Cl)CC1)N1CCCC1` gave Pf growth 96h 40%, Shiga inhibitor -8, CHX counter -4 and Pf growth 48h inconclusive.
For CCC(=O)Nc1cccc(NC(=S)NC(=O)c2ccccc2Cl)c1 the results were Pf growth 96h inconclusive, Shiga inhibitor 37, CHX counter 25* and Pf growth 48h 78%.
For CC1Cc2ccccc2N1CC(=O)Nc1ccc(Cl)c(S(=O)(=O)N(C)C)c1 (stereo unspecified) the results were Pf growth 96h -54%, Shiga inhibitor -1, CHX counter -3 and Pf growth 48h 9.3µM*.
COc1ccc(CNC(=O)[C@H](C)NC(=O)N2CCn3c2nc2ccccc23)cc1 was read as Pf growth 96h 22%, Shiga inhibitor -2, CHX counter 1 and Pf growth 48h 10%.
Screening CN1CCN(C(=S)NCCc2ccccc2)CC1 returned Pf growth 96h 44%, Shiga inhibitor 44, CHX counter 35* and Pf growth 48h 40%.
`CC(OC(=O)c1ccc(NC(=O)CC#N)cc1)C(=O)Nc1ccc(Oc2ccccc2)cc1` (stereo unspecified) gave Pf growth 96h inconclusive, Shiga inhibitor -14, CHX counter -2 and Pf growth 48h inconclusive.
Cc1c(OC(C)C(=O)NCC2CCC(C(=O)O)CC2)ccc2c(-c3ccccc3)cc(=O)oc12 (stereo unspecified) was read as Pf growth 96h inconclusive, Shiga inhibitor 13, CHX counter 0 and Pf growth 48h inconclusive.
For Cc1cc(OCC(=O)Nc2ccncc2)ccc1Br the results were Pf growth 96h 13%, Shiga inhibitor -19, CHX counter -8 and Pf growth 48h -11%.
c1ccc(Nc2ncnc3[nH]ncc23)cc1 was read as Pf growth 96h -5%, Shiga inhibitor 2, CHX counter -1 and Pf growth 48h 15%.
For O=C1CCN(CCc2ccccc2)CCN1C(CSc1ccc(Br)cc1)Cc1ccccc1 (stereo unspecified) the results were Shiga inhibitor -4 and CHX counter -2.
O=C(Nc1nc(-c2ccccc2)cs1)C1CCCCN1S(=O)(=O)c1ccccc1 (stereo unspecified) was read as Pf growth 96h 53%, Shiga inhibitor -13, CHX counter 8 and Pf growth 48h inconclusive.
COCCCn1c(SCC(=O)Nc2ccc3c(c2)OCCO3)nnc1-c1ccoc1C was read as Pf growth 96h 23%, Shiga inhibitor 76*, CHX counter 27* and Pf growth 48h 17%.
CC(=O)c1cnc2sccn2c1=O was read as Pf growth 96h 7%, Shiga inhibitor 9, CHX counter -4 and Pf growth 48h 286%.
Screening CC(=O)N1c2c(cc(Br)cc2S(=O)(=O)NCc2cccnc2)CC1C (stereo unspecified) returned Pf growth 96h 21%, Shiga inhibitor -5, CHX counter 3 and Pf growth 48h 9%.
`Clc1ccccc1Nc1nc(-c2ccncc2)nc2ccccc12` gave Pf growth 96h inconclusive, Shiga inhibitor -14, CHX counter -5 and Pf growth 48h 13µM*.
For CCCNC(=O)c1cccc(S(=O)(=O)N2CC3(C)CC2CC(C)(C)C3)c1 (stereo unspecified) the results were Pf growth 96h 13µM* and Pf growth 48h inconclusive.
For Cc1cc(C(F)(F)F)n2nc(-c3cnn(C)c3C(F)(F)F)c(Cl)c2n1 the results were Pf growth 96h inconclusive, Shiga inhibitor -20, CHX counter -1 and Pf growth 48h 3.3µM*.
For O=S(=O)(N/N=C\c1ccccc1O)c1ccc(Cl)cc1 the results were Pf growth 96h inconclusive, Shiga inhibitor 51, CHX counter 27* and Pf growth 48h 1%.
Screening C#CCOCCOCCOCCNc1nc(N2CCN(C(=O)CCCCCCCCCCNC(=O)Cn3cc(CCCCCN)nn3)CC2)nc(N2CCN(C(=O)CCCCCCCCCCNC(=O)[C@H]([C@@H](C)CC)n3cc(CCCCN=C(N)N)nn3)CC2)n1 returned Pf growth 96h 3.3µM* and Pf growth 48h 2.1µM*.
`CCc1ccc(N/C(SCc2cccc(F)c2)=C(/C#N)C(=O)NCc2ccco2)cc1` gave Pf growth 96h 51%, Shiga inhibitor 29, CHX counter 21* and Pf growth 48h inconclusive.
COc1cc(Cn2c(=O)c3c(OC)c(C)cnc3n(C)c2=O)cc(OC)c1 was read as Pf growth 96h inconclusive, Shiga inhibitor -10, CHX counter -10 and Pf growth 48h -21%.
Screening CC1(C)Cc2c(sc3[nH]c(=O)n(CC(=O)NCC4CCCO4)c(=O)c23)CO1 (stereo unspecified) returned Pf growth 96h 83%, Shiga inhibitor -6, CHX counter 6 and Pf growth 48h 22%.
c1coc(-c2ccnc(-n3cccc3)n2)c1 was read as Pf growth 96h 110%, Shiga inhibitor 19, CHX counter 46* and Pf growth 48h inactive.
`CCOC(=O)c1sc(NC(=O)CN2CCN(c3ccccc3)CC2)nc1C` gave Pf growth 96h inconclusive, Shiga inhibitor -9, CHX counter -3 and Pf growth 48h 2%.
CS(=O)(=O)N1CCC(C(=O)NCc2ccc3c(c2)OCO3)CC1 was read as Pf growth 96h 2%, Shiga inhibitor 11, CHX counter -2 and Pf growth 48h 47%.
Screening COc1cc(NC(=O)C(C)C)ccc1NC(=O)c1cc2ccccc2o1 returned Pf growth 96h -7%, Shiga inhibitor 40*, CHX counter 24* and Pf growth 48h 127%.
Screening CCCCN(C(=O)CNC(=O)c1cccs1)C(C(=O)NC1CCCC1)c1ccncc1 (stereo unspecified) returned Pf growth 96h 17%, Shiga inhibitor 46, CHX counter 28* and Pf growth 48h -30%.
For CCC(Oc1ccccc1)C(=O)Nc1cc(Cl)ccc1-n1cncn1 (stereo unspecified) the results were Pf growth 96h 12µM* and Pf growth 48h 4.1µM*.
For COC(=O)c1ccccc1NC(=O)N1CCN(Cc2ccco2)CC1 the results were Pf growth 96h -48%[1.15 µM], Shiga inhibitor 14, CHX counter 6 and Pf growth 48h 56%.
COc1ccc(OC)c(S(=O)(=O)N2CCC(c3nc4ccccc4[nH]3)CC2)c1 was read as Pf growth 96h 10µM* and Pf growth 48h inconclusive.
For COc1ccc(C2/C=C\CN(C(=O)C3CCCC3)[C@H](Cc3ccccc3)C(=O)N2Cc2ccc(F)cc2)cc1 (stereo partly specified) the results were Pf growth 96h 10µM*, Shiga inhibitor 5, CHX counter 1 and Pf growth 48h 8.3µM*.
COC(=O)[C@@H](NC(=O)c1ccc2c(c1)S(=O)(=O)c1ccccc1C2=O)C(C)C was read as Pf growth 96h -20%, Shiga inhibitor 3, CHX counter -3 and Pf growth 48h -11%.
CNC(=O)c1cc2ncc(C(F)(F)F)cc2s1 was read as Pf growth 96h 64%, Shiga inhibitor 38, CHX counter 18* and Pf growth 48h 49%.
Screening O=C(N/N=C/c1cccc(Oc2ccc([N+](=O)[O-])cc2[N+](=O)[O-])c1)c1cncc(Br)c1 returned Pf growth 96h inconclusive, Shiga inhibitor -2, CHX counter 4 and Pf growth 48h -7%.
For COc1cc(O)c(C(CCN2CCN(c3ccccc3)CC2)c2cc(OC)c(OC)c(OC)c2)c(OC)c1 (stereo unspecified) the results were Pf growth 96h 0.93µM*, Shiga inhibitor 6, CHX counter 4 and Pf growth 48h 1.3µM*.
